Several values for one entry are separate records, joined by “and”; a condition that tells them apart may be missing. Identical values can stand only once. Records with an inconclusive call do not appear. Activity calls are given as the source filed them. Unless noted, calls come from the whole dose curve; as a rule, active = well fitted curve in the direction sought with a large enough effect; inconclusive = small, poorly fitted or top-dose-only effect, or another doubt; inactive = no such curve, though single readings can be large; an effect the other way counts as inactive or inconclusive.

Experiment [1] concerns the target Cytochrome P450 1A2 (Homo sapiens) (UniProt P05177). Put plainly: p450-cyp1a2 (AID 410; calls by dose curve; note: potency is the fitted concentration of half-maximal effect;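 for activity change, negative = inhibition: -100% = full effect of reference inhibitor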). The procedure, abridged: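 Luminescent readout of luciferin formed from Luciferin-ME by human CYP1A2; data normalized against complete inhibition by 57 uM furafylline. Enzyme 20nM, substrate 100uM at Km, 100mM KPO4 buffer, 60 min reaction at room temperature.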
The target in experiment [2] is Glucocorticoid receptor (Homo sapiens) (UniProt P04150). The experiment in a line: GR-GFP Redistribution (AID 450;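 active = compounds whose dose series gives a full or clear partial fitted curve of increased nuclear translocation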; note: potency is the fitted concentration of half-maximal effect). The following applies: U2OS GR-GFP nuclear translocation, laser cytometry, 2 h.
For experiment [3] the target is unchanged. Put plainly: GR-EFC Redistribution (AID 451; calls by dose curve; note: potency is the fitted concentration of half-maximal effect). The following applies: CHO-K1 GR-EFC translocation, beta-gal luminescence, 2 h. The procedure, abridged:
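CHO-K1 cells expressing nuclear EA and GR-ED fragments of b-gal; compounds titrated up to 46 uM final, 2 h at 37 C. GR nuclear translocation read as complemented b-gal luminescence after 1 h RT detection.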

The target in experiment [4] is Mitogen-activated protein kinase 10 (Mus musculus) (UniProt Q61831). The experiment in a line: JNK3 AlphaScreen Assay (AID 530; active = well fitted curve in either direction with a large enough effect, not every such curve was filed as active;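 note: kinase came from lysate of stimulated human HepG2 cells; signal reports phosphorylation of biotinylated GST-cJun 1-79 at Ser73 with 10 µM ATP; % is set by controls: 0 for no effect and ±100 for the full control effect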). The procedure, abridged:
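Pre-activated (IL-1β/TNFα) JNK3 in HepG2 lysates phosphorylates biotin-GST-cJun(1-79), 10 uM ATP; anti-phospho-cJun(Ser73) AlphaScreen read at room temperature, pH 7.6 Tris buffer. Compounds pre-incubated 15 min as titrations.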
Background: In Alpha technology, singlet oxygen from a donor bead excites a nearby acceptor bead.

For experiment [5], the target named is 3',5'-cyclic-AMP phosphodiesterase 4B (Homo sapiens) (UniProt Q07343). The experiment in a line: qHTS Assay for Inhibitors of PDE-IV (AID 607; active = well fitted activation curve with a large enough effect in the main read-out, with a control signal flat, not every such curve was filed as active; note: % of control where 0% means no effect). The procedure, abridged: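 The readout is membrane depolarisation from a cAMP-sensing CNG channel, detected with a potential dye at ex 535/em 590. Cells were HEK293-derived (endogenous PDE-IV) at 1000 cells/well, titrated up to 22.9 uM final.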
(In general: Quantitative high-throughput screening tests each substance at several concentrations.)

The target of experiment [6] is Cytochrome P450 2C9 (Homo sapiens) (UniProt P11712). The experiment in a line: qHTS Assay for Inhibitors and Substrates of Cytochrome P450 2C9 (AID 883). Note: nearly all actives have a fitted effect of over 60% in size. Note: potency is the fitted concentration of half-maximal effect. The method in brief: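 10nM CYP2C9 + 100uM Luciferin-H (=KM), 25mM KPO4; cpd 10 min 37C; NADPH regen, 60 min 37C; stop/detect with P450 Glo-Buffer 20 min; luminescence. Norm. to 57uM sulphaphenazole as full inhibition.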

The nature of experiment [7]: qHTS Assay for Lipid Storage Modulators (AID 1519; calls by dose curve). The settings on record: Drosophila S3 cells, BODIPY lipid droplet/cell ratio, laser cytometry, cells loaded with oleic acid; for activity change, negative = inhibition: at 57.5 µM (top of the series). The procedure, abridged:
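Cells seeded at 5,000 per well were treated with compounds over a concentration series and loaded with oleic acid (400 uM, as added). Lipid droplet fluorescence (488 nm excitation, 500-530 nm channel) was read by laser-scanning cytometry and normalized to 20 uM Triacsin C.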

Experiment [8] addresses DNA dC->dU-editing enzyme APOBEC-3G (Homo sapiens) (UniProt Q9HC16). Put plainly: qHTS for inhibitors of Vif-A3G interactions: Validation (AID 588379). Note: 0% is about no effect. The procedure, abridged:
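HeLa cells stably expressing Vif and A3G-eYFP, 700 cells/well, incubated overnight at 37 deg C, then exposed to compound overnight at 37 deg C. Inhibition of Vif-mediated degradation read as increased yellow fluorescence (Ex 488/Em 500-530) by laser-scanning cytometry.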

The subject of experiment [9] is Zika virus NS2B-NS3 protease. Put plainly: Primary screen GU AMC qHTS for Zika virus inhibitors (AID 1347154).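 Note: 0% = no-inhibitor control and -100% = no-enzyme control; nearly all actives have a fitted effect of over 70% in size.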 The procedure, abridged: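 Unlinked Zika NS2B hydrophilic domain–NS3 protease complex at 25 nM in 10 mM Tris-HCl pH 8.0, 0.01% Tween 20, with an AMC peptide substrate. Fluorescence change (340/450 nm) over 15 min at room temperature, normalized to controls, fitted to 4-parameter Hill.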

A short description of experiment [10]: Primary qHTS for small molecule stabilizers of the endoplasmic reticulum resident proteome: Secreted ER Calcium Modulated Protein (SERCaMP) assay (AID 1508630). Note: % is set by controls: 0 for no effect and ±100 for the full control effect. The procedure, abridged:
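GLuc-SERCaMP-expressing SH-SY5Y cells, pretreated 16 h with compound, are challenged with thapsigargin to empty ER calcium stores; after 4 h, coelenterazine is added directly to the medium and luminescence is imaged.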

The target in experiment [11] is Ubiquitin carboxyl-terminal hydrolase 1 (Homo sapiens) (UniProt O94782). The experiment in a line: Inhibitors of USP1/UAF1: Pilot qHTS (AID 504865).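 Note: rhodamine fluorescence freed from ubiquitin-rhodamine substrate followed over time; top concentration of the series differs between compounds; % is set by controls: 0 for no effect and ±100 for the full control effect; nearly all actives have a fitted effect of over 35% in size.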 The procedure, abridged: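 In 50mM HEPES pH 7.8 containing 0.5mM EDTA, 1mM TCEP, 0.1 mg/ml BSA and 0.01% Tween-20, 1nM USP1/UAF1 is exposed to compound for 15 min, then Ub-Rho (150nM final) is added and fluorescence is read over time.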

A short description of experiment [12]: AP1 Signaling Pathway (AID 357; active = well fitted curve in either direction with a large enough effect, not every such curve was filed as active;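 note: ME-180 reporter cells stimulated with EGF at its EC50 level; % is set by controls: 0 for no effect and ±100 for the full control effect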). The settings on record: ME-180 AP-1-bla reporter, EGF-induced, beta-lactamase ratio, 5 h; at 38 µM (top of the series). The procedure, abridged: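 A ratiometric CCF4 readout (405 nm excitation; 460 and 530 nm emission) quantified AP-1-driven beta-lactamase in ME-180 cells after 5 h with compound and EC50 EGF; AC50 values were derived for activators and inhibitors.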

Experiment [13] in a line: NFAT Signaling Pathway (AID 444; active = well fitted curve in either direction with a large enough effect, not every such curve was filed as active;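 note: carbachol stimulus at about its EC50 of 1 µM final; % is set by controls: 0 for no effect and ±100 for the full control effect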). The following applies: Jurkat NFAT-bla M1, carbachol, beta-lactamase ratio, 5 h; at 38 µM (top of the series). The procedure, abridged: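 Jurkat cells with NFAT-driven β-lactamase reporter and co-expressed M1 receptor, stimulated with carbachol (final 1 uM, ~EC50), compound titration, 5 h at 37 °C. CCF4 loaded 1 h at RT; 460/530 nm ratio gave %activity and AC50.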

Experiment [14] deals with Cytochrome P450 3A4 (Homo sapiens) (UniProt P08684). The experiment in a line: qHTS Assay for Activators of Cytochrome P450 3A4 (AID 885). Note: nearly all actives have a fitted effect of over 65% in size. The procedure, abridged:
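Steps: enzyme/substrate mix dispensed; compound added, 10 min RT; NADPH regeneration solution added, 60 min RT; luciferin detection buffer stops reaction; 20 min later luminescence measured.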

The target of experiment [15] is Cytochrome P450 2D6 (Homo sapiens) (UniProt P10635). Put plainly: qHTS Assay for Inhibitors and Substrates of Cytochrome P450 2D6 (AID 891). Note: nearly all actives have a fitted effect of over 60% in size. Note: potency is the fitted concentration of half-maximal effect. The method in brief: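 Human CYP2D6 (5 nM) with 30 uM Luciferin-ME EGE (at Km) in 100 mM KPO4, compound preincubated 10 min, then NADPH regeneration system for 60 min at room temperature. Luciferin read by luminescence; normalized to 1.43 uM quinidine.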

Experiment [16] in a line: qHTS Assay for Identification of Small Molecule Agonists for Thrombopoietin (TPO) Signaling Pathway (AID 917). Note: % is set by controls: 0 for no effect and ±100 for the full control effect. The method in brief:
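Luminescence from a Glycoprotein IIb promoter–driven luciferase reporter served as read-out in murine Ba/F3 cells carrying the human TPO receptor. Cells, deprived of IL-3 overnight, received compounds with 26 pM TPO and were incubated 24 hrs at 37 C.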

The target of experiment [17] is Pyruvate kinase (Leishmania mexicana) (UniProt Q27686). Put plainly: qHTS Validation Assay for Inhibitors of Leishmania Mexicana Pyruvate Kinase (AID 945).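 Note: 0% = DMSO only neutral control wells.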 The method in brief: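 Read-out: luminescence from PKLight stop/detection reagent, data normalized to DMSO. Reaction: 0.2 nM E451W LmPYK, 0.5 mM PEP, 0.1 mM ADP, pH 7.2, 1 h room temperature.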
The target in experiment [18] is Pyruvate kinase PKM (Homo sapiens) (UniProt P14618). The experiment in a line: qHTS Assay for Activators of Human Muscle Pyruvate Kinase (AID 954; active = well fitted curve in the direction sought with a large enough effect, not every such curve was filed as active;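 note: 0% = uninhibited enzyme and -100% = no enzyme or full thiadiazolimine inhibition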). The procedure, abridged: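 Reaction: 0.1 nM purified PKM2 with 0.5 mM phosphoenolpyruvate and 0.1 mM ADP, room temperature, 1 h. Readout: luciferase-based ATP luminescence after stop reagent. Activators judged against a 0.3 nM enzyme column.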

Experiment [19] concerns the target alpha-glucosidase (Oryza sativa, rice) (UniProt Q653V4). The experiment in a line: Counterscreen for Glucocerebrosidase Inhibitors: qHTS Assay for Rice alpha-Glucosidase at pH 5.0 (AID 997).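 Note: 0% = full activity with enzyme and -100% = basal without enzyme.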 The procedure, abridged: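 Rice alpha-glucosidase (4 nM final) with 400 uM 4-methylumbelliferyl-alpha-D-glucopyranoside in citrate buffer pH 5.0, 20 min at room temperature, stopped at pH 10; fluorescence 365/440 nm, compounds 0.7 nM–77 uM, AC50 from Hill fits.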
In general terms: A counterscreen serves to expose hits that act by an unwanted route or on another target.

Experiment [20] in a line: Stat Signaling Pathway (AID 446; active = well fitted curve in either direction with a large enough effect, not every such curve was filed as active). The following applies: ME-180 SIE beta-lactamase reporter, IL-6 stimulated, 5 h; at 38 µM (top of the series). The procedure, abridged:
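Screening format detects activators and inhibitors alike: ME-180 SIE-bla cells stimulated at 40 pM IL-6 for 5 hrs with compound, then dual-emission beta-lactamase read at 405 nm excitation.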

Setting [21] is: measured here: cell count channel max response.
The mark [22] stands for this setting: measured here: lipid channel max response.

DNA dC->dU-editing enzyme APOBEC-3G (Homo sapiens), sequence (Q9HC16 whole entry, looked up): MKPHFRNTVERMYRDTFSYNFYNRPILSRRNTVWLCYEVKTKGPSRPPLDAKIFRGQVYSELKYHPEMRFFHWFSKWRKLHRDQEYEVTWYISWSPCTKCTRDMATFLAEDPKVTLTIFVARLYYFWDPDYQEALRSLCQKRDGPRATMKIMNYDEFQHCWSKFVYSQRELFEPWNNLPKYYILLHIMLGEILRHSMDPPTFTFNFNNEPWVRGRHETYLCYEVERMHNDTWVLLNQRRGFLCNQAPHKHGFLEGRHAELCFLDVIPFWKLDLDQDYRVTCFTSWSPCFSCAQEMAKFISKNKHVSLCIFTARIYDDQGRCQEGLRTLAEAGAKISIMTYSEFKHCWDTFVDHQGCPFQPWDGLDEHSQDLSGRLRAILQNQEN
Cytochrome P450 2C9 (Homo sapiens), sequence (P11712 whole entry, looked up): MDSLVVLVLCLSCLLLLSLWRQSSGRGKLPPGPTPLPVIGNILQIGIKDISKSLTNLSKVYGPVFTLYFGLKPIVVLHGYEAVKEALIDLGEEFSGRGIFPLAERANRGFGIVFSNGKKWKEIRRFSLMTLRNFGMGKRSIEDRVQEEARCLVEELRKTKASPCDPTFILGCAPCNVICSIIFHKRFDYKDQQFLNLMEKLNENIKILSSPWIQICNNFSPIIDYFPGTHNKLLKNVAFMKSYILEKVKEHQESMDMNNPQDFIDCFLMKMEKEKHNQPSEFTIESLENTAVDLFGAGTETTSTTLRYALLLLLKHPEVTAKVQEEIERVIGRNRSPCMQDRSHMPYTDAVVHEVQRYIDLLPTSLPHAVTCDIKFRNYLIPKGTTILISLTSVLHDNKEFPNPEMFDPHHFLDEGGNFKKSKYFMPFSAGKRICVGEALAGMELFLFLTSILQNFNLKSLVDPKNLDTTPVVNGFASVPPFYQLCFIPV
Cytochrome P450 1A2 (Homo sapiens), sequence (P05177 whole entry, looked up): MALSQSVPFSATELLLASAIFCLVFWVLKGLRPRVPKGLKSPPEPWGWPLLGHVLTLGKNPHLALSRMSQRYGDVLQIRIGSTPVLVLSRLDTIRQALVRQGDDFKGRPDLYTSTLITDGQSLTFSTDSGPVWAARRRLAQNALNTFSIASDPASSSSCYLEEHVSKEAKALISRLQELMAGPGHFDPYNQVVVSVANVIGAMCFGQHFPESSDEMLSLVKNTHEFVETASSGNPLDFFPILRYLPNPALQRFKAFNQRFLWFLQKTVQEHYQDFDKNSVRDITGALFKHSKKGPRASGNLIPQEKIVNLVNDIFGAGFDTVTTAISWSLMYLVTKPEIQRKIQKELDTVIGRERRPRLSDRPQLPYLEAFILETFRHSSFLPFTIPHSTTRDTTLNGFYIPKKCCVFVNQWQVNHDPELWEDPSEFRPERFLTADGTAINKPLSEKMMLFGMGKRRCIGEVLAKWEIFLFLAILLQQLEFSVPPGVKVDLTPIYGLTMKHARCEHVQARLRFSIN
Cytochrome P450 2D6 (Homo sapiens), sequence (P10635 whole entry, looked up): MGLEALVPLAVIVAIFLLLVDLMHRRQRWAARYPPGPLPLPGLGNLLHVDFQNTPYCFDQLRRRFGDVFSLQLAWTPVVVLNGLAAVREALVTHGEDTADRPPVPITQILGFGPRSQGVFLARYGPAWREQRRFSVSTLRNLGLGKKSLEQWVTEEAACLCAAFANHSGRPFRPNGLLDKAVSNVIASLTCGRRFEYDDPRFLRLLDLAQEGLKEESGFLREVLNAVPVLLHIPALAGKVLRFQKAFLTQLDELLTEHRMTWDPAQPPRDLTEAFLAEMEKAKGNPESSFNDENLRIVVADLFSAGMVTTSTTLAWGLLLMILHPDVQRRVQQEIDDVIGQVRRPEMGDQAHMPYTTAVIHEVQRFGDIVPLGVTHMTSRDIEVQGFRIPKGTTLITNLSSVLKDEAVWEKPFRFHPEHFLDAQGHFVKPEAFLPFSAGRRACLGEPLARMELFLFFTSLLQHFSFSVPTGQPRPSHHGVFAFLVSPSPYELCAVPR
Glucocorticoid receptor (Homo sapiens), sequence (P04150 whole entry, looked up): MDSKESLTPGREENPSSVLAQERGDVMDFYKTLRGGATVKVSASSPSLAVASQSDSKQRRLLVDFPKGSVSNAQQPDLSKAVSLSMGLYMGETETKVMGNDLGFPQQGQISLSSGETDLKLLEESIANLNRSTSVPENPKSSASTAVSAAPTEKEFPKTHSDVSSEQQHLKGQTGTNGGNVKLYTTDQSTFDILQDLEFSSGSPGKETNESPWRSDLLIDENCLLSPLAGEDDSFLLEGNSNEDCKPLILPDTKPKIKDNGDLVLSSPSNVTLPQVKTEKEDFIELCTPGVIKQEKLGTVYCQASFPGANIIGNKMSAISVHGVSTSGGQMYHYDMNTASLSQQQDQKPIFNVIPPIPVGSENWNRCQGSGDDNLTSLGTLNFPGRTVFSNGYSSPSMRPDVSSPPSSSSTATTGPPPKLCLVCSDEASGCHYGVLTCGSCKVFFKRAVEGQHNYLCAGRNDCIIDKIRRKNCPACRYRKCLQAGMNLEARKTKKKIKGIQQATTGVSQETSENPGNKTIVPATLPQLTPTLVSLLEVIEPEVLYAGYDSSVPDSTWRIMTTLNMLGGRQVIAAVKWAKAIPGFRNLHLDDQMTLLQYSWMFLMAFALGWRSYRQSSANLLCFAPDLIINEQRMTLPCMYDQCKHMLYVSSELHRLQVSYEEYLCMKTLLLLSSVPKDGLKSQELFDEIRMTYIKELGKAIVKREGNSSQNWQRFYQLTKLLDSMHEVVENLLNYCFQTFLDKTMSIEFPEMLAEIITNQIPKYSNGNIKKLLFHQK
3',5'-cyclic-AMP phosphodiesterase 4B (Homo sapiens), sequence (Q07343 whole entry, looked up): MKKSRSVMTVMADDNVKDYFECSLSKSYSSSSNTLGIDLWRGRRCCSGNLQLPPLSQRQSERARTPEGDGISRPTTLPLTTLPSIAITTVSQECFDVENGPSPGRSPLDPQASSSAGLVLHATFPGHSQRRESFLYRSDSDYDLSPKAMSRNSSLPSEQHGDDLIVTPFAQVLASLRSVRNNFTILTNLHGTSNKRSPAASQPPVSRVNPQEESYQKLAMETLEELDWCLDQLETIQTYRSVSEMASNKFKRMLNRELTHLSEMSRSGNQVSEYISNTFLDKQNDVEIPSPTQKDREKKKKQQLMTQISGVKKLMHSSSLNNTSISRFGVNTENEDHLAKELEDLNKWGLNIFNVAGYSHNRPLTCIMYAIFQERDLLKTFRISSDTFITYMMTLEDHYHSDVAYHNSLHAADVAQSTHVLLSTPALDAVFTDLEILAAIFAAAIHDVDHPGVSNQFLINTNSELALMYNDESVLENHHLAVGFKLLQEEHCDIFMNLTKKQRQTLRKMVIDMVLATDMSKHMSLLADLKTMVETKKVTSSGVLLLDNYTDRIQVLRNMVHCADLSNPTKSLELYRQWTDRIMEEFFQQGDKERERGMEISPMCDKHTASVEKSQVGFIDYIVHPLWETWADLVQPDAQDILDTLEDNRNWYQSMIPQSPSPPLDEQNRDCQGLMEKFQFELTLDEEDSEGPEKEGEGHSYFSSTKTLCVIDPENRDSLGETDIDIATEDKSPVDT
Ubiquitin carboxyl-terminal hydrolase 1 (Homo sapiens), sequence (O94782 whole entry, looked up): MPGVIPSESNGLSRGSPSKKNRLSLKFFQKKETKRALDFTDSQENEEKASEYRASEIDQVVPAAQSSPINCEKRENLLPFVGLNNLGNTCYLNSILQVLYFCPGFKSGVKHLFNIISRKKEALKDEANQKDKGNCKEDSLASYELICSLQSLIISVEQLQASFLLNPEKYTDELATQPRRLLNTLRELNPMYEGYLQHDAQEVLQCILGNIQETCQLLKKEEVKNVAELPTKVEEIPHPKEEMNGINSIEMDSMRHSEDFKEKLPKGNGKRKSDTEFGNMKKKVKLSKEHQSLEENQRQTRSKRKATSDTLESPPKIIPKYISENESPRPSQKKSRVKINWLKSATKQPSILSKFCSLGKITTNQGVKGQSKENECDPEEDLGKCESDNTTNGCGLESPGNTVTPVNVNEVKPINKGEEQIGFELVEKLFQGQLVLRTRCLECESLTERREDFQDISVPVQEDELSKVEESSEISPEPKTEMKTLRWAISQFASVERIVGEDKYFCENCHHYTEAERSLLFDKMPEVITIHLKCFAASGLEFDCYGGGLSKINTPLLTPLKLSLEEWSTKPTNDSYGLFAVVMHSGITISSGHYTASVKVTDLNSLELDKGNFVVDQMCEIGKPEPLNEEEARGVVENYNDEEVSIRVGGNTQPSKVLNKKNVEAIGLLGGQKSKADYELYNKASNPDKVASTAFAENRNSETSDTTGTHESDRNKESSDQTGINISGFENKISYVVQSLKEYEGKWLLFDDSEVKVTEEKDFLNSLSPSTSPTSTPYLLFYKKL
Pyruvate kinase (Leishmania mexicana), sequence (Q27686 2-499 E452W): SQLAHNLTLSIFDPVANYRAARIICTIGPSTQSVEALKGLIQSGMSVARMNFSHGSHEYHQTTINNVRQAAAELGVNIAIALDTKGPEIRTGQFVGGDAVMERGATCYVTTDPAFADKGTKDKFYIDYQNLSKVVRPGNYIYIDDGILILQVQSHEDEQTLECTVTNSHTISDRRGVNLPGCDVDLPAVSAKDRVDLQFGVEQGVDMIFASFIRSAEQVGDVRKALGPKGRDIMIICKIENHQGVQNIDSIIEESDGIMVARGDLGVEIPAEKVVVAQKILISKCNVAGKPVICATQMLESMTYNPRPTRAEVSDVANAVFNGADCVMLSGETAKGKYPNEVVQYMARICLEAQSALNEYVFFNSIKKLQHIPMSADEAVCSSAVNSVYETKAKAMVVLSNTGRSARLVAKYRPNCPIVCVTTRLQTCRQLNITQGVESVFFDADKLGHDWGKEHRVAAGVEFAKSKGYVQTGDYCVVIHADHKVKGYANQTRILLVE

As for `NC1(C(=O)O)C[C@H](C(=O)O)[C@H](C(=O)O)C1` (stereo not given in full), the Potency entry in experiment [1], in experiment [4], in [5], in experiment [8], in experiment [9] and in [10] was “inactive” in each case. Further, the Potency in experiment [2] was > 46 µM (inactive); in experiment [3], > 46 µM (inactive); in experiment [6], 6.31 µM (active). Moreover, in experiment [7], the activity change, negative = inhibition was 1.98% (inactive). Besides, the max response in experiment [7] (setting [21]) was 12.8%; in [7] (setting [22]), 14.8%.

For `CN1CCN(CCc2ccc(Cl)c(Cl)c2)CC1`, the Potency in [1] was 25.1 µM (active); in experiment [2] it was > 46 µM (inactive); in experiment [3], > 46 µM (inactive). Further, the Potency result in [4], in [5], in experiment [11], in experiment [8], in experiment [9] and in [10] was “inactive” each time. Further, the activity change, negative = inhibition in experiment [7] is -0.655% (inactive). Moreover, the max response was -14.6% in experiment [7] (setting [21]) and -12.9% in experiment [7] (setting [22]).

As for `NC[C@](O)(CS(=O)(=O)O)c1ccc(Cl)cc1`, the activity change, negative = inhibition in experiment [12] was 6.15% (inactive); in experiment [13], -5.4% (inactive); in experiment [7] it was -5.03% (inactive). Moreover, the Potency in [2] and in [3] was > 46 µM (inactive) in each case. Further, the Potency entry in [4], in experiment [5], in experiment [6], in experiment [14], in [15] and in [16] was “inactive” each time. For the same compound, the Potency result in [17], in experiment [8], in experiment [9] and in experiment [10] was “inactive” throughout. The compound was classed as inactive in experiment [18] and in [19]. Besides, the max response in [7] (setting [21]) turned out to be 11.5%; in experiment [7] (setting [22]), 9.5%.

In the case of `C=C[C@@]1(C)CC(=O)[C@@]2(O)[C@@]3(C)[C@@H](O)CCC(C)(C)[C@@H]3[C@H](O)[C@H](OC(C)=O)[C@@]2(C)O1`, the Potency in experiment [1] is 31.6 µM (active); in experiment [2], > 46 µM (inactive); in experiment [3] it was > 46 µM (inactive). Also, the activity change, negative = inhibition in [7] is -0.114% (inactive). The max response came out at 13.9% in experiment [7] (setting [21]) and 18.7% in [7] (setting [22]). Moreover, the Potency entry in experiment [11], in experiment [8], in experiment [9] and in experiment [10] was “inactive” throughout.

With `O=C(O)[C@H]1CCCNC1`, the activity change, negative = inhibition was 5.2% (inactive) in experiment [12], 2.68% (inactive) in [13] and -2.39% (inactive) in experiment [7]. Besides, the Potency result in [1], in experiment [4], in experiment [5], in experiment [6], in [15] and in [16] was “inactive” each time. Besides, the Potency entry in experiment [17], in [9] and in experiment [10] was “inactive” in each case. Besides, in [20], the activity, negative = inhibition was -8.68% (inactive). The Potency in experiment [2] and in experiment [3] was > 46 µM (inactive) each time. In addition, the call in [18] and in experiment [19] was inactive. Also, the max response is -0.0867% in experiment [7] (setting [21]) and -1.72% in [7] (setting [22]).

Regarding `N[C@@H](C(=O)O)c1ccc(C(=O)O)c(C(=O)O)c1`, the Potency result in experiment [1], in experiment [4], in experiment [5], in experiment [11], in experiment [8] and in [9] was “inactive” throughout. Also, the Potency result in [10] was “inactive”. For the same compound, the Potency is > 46 µM (inactive) in [2], > 46 µM (inactive) in experiment [3] and 7.94 µM (active) in [15]. In experiment [7], the activity change, negative = inhibition is 1.89% (inactive) and 0.925% (inactive) and 9.39% (inactive). Besides, the max response in experiment [7] (setting [21]) is -4.21% and -1.65% and 13.2%; in experiment [7] (setting [22]), -0.754% and -2.49% and 18.8%.
